ClpP mod = qHTS Assay for Activators of ClpP | ATP-dependent Clp protease proteolytic subunit (Bacillus subtilis (strain 168)), P80244 | purified B. subtilis ClpP, FRET peptide cleavage, 20 min | Potency, µM (series often up to 57.5 µM) | 1.9% of 340,000 active; active = well fitted falling curve with a large enough effect; inconclusive = small, poorly fitted or top-dose-only effect; inactive = no such curve, though single readings can be large or run the other way; also: the source files actives as falling curves though it sought activators and does not explain the sign; nearly all actives have a fitted effect of over 65% in size
Target sequence (P80244 whole entry, looked up): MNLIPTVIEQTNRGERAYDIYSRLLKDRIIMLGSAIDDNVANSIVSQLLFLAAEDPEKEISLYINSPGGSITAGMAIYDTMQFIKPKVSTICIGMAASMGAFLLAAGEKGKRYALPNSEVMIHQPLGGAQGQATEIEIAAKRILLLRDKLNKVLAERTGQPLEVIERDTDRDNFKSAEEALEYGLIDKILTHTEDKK
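Buffer: 100 mM Tris/HCl pH8, 100 mM KCl, 0.05% low protease BSA, 2.5% glycerol, 0.01% Tween-20. ClpP 10 microg/mL final; 20 min RT; delta FRET normalized to ADEP and DMSO controls.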
D3 antag = blocks the human D3 dopamine receptor; P35462; D3R cells, DiscoveRx beta-arrestin luminescence, antagonist mode; hits give low values; max response, negative = inhibition, %; 2.5% of 360,000 active; AID 652054; in the data active = max response below about -50%; inconclusive = no clear call, values can overlap the other calls
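Cells plated overnight at 1500 cells/well, then exposed to library compounds with dopamine controls for 90 minutes at 37 degrees C. DiscoveRx reagent added for 30–60 minutes at room temperature; luminescence read, quantitative HTS format.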
GLP-1R inv ag = acts as inverse agonist at human GLP-1 receptor; HEK293 GLP-1R CRE-luciferase, luminescence, 24 h; GLP-1R form is constitutively active; Potency, µM (titrated, usually from 38.3 µM), most hits filed as inhibitors; 1.6% of 410,000 active; AID 624417; also: nearly all actives have a fitted effect of over 55% in size
Target sequence (P43220 whole entry, looked up): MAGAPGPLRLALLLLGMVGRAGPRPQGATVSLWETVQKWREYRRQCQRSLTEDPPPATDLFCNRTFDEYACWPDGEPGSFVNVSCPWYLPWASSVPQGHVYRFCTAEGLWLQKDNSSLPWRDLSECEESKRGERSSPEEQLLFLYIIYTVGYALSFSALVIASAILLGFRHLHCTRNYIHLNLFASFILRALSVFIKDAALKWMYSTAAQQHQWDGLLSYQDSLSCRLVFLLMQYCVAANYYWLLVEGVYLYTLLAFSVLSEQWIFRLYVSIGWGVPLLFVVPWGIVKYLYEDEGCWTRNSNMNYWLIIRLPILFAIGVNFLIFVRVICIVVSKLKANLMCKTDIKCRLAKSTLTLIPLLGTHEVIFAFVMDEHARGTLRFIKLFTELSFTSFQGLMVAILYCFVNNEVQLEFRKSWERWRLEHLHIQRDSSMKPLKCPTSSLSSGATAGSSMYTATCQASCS
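Inverse agonism was detected as reduced cAMP-driven luciferase luminescence after 24 h compound treatment. The cells were HEK293 clones expressing constitutively active human GLP-1R with the reporter. Reporter-only and GPR119 cell lines served as counterscreen controls.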
HEK293 tox = cytotoxicity counter-screen for GLP-1 receptor inverse agonists. HEK293 cAMP-luciferase reporter cells, luminescence, 24 h. AID 624418. Potency, µM (titrated, usually from 38.3 µM), usual class: inhibitors. 0.13% of 410,000 active;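 also: loss of luciferase light is scored as toxicity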
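Step one: seed cells (200 cells/uL, DMEM with 10% Nu serum, 1% pen-strep). Step two: 12-hour incubation at 37 deg C. Step three: pin 23 nL compound, incubate 24 hr. Step four: add luciferase reagent, read luminescence 12 min later.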
GLP-1R agonist = activates the human GLP-1 receptor. P43220. HEK293 GLP-1R CRE-luciferase, luminescence, 4-6 h; cells express a hypersensitive GLP-1R form. Potency, µM (series often up to 45.6 µM), hits mostly activators. 0.007% of 380,000 active. AID 624172
DRD3 agonist = D3 dopamine receptor (human) agonism. max activation, %. AID 652048. 0.58% of 410,000 active. D3R DiscoveRx beta-arrestin cells, luminescence, 90 min; in the data active = max activation above about 30%
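Agonist-mode cell screen: cells plated at 1500/well and incubated overnight at 37 °C, then exposed to library compounds for 90 min at 37 °C. Detection reagent was added for 30–60 min at room temperature, and luminescence was read.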
A number is an active result. Rows were chosen to be rich in hits. Some 5.7% of all compounds tested hit in one or more screens of this group. Unless noted, calls follow the shape of the dose curve; as a rule, active = well fitted curve in the direction sought with a large enough effect; inconclusive = small, poorly fitted or top-dose-only effect, or another doubt; inactive = no such curve, though single readings can be large; an effect the other way counts as inactive or inconclusive.

`Cc1ccc(S(=O)(=O)N2CCC(c3nnc(SCCN4CCCC4)n3C)CC2)cc1` gave D3 antag inactive, GLP-1R inv ag inconclusive, HEK293 tox inactive, GLP-1R agonist inactive and DRD3 agonist inactive.
For COC(=O)c1ccc(OCC(O)CN2CCN(C(=O)c3ccco3)CC2)cc1 (configuration not stated) the results were ClpP mod inactive, D3 antag inactive, GLP-1R inv ag inactive, HEK293 tox inactive, GLP-1R agonist inactive and DRD3 agonist inactive.
O=S(=O)(Nc1ccc2c(c1)oc1ccccc12)N1CCCC1 was read as ClpP mod inconclusive, D3 antag inactive, GLP-1R inv ag inconclusive, HEK293 tox inactive, GLP-1R agonist inactive and DRD3 agonist inactive.
`Cc1ccc(NC(=O)C(Nc2ccccc2)c2ccccc2)cc1` (configuration not stated) gave D3 antag inactive, GLP-1R inv ag inactive, HEK293 tox inactive, GLP-1R agonist inactive and DRD3 agonist inactive.
`CC1(C)CC(=O)c2cc(OCC(=O)NCCCN3CCN(c4ccc(F)cc4)CC3)ccc2O1` gave ClpP mod inconclusive, D3 antag -81, GLP-1R inv ag inactive, HEK293 tox inactive, GLP-1R agonist inactive and DRD3 agonist inactive.
For O=C(O)CCc1ccc(-c2cccs2)o1 the results were ClpP mod inactive, D3 antag inactive, GLP-1R inv ag inactive, HEK293 tox inactive, GLP-1R agonist inactive and DRD3 agonist inactive.
For CN1CCN(C(CNC(=O)C(=O)Nc2ccccc2C#N)c2ccc3c(c2)OCO3)CC1 (configuration not stated) the results were ClpP mod inactive, GLP-1R inv ag inactive, HEK293 tox inactive and DRD3 agonist inactive.
`COc1ccc(-c2cc(C(F)(F)F)nc(SCCC(=O)Nc3ccccc3F)n2)cc1` gave ClpP mod inactive, GLP-1R inv ag inactive, HEK293 tox inactive, GLP-1R agonist inactive and DRD3 agonist inactive.
`CN(C)c1ccc(/C=C/c2ccnc3ccc(I)cc23)cc1` gave ClpP mod inactive.
For Cc1ccc(NC(=O)N2CCCC(c3ccccc3)C2)cc1 (configuration not stated) the results were ClpP mod inactive, D3 antag inactive, GLP-1R inv ag inconclusive, HEK293 tox inactive, GLP-1R agonist inactive and DRD3 agonist 34.
`Cc1cn2c(=O)cc(COc3cccc(NC(=O)c4ccccc4Cl)c3)nc2s1` gave ClpP mod inactive, GLP-1R inv ag inactive, HEK293 tox inactive, GLP-1R agonist inactive and DRD3 agonist inactive.
O=C(Cc1cccs1)N1CCN(c2nc(-c3ccc(Cl)cc3)cs2)CC1 was read as ClpP mod inactive, D3 antag inactive, GLP-1R inv ag inactive, HEK293 tox inactive, GLP-1R agonist inactive and DRD3 agonist 36.
`Clc1ccc(CNCCCSc2ncccn2)cc1` gave D3 antag -78, GLP-1R inv ag inactive, HEK293 tox inactive, GLP-1R agonist inactive and DRD3 agonist inactive.
For O=C(CN1CCC(n2nnc3cc(F)ccc32)CC1)NCCc1ccccc1 the results were ClpP mod inactive, D3 antag inactive, GLP-1R inv ag inactive, HEK293 tox inactive, GLP-1R agonist inactive and DRD3 agonist inactive.
For Cc1cc(C)c(/C=C/c2onc(C)c2S(=O)(=O)N2CCC(C(=O)NCc3ccco3)CC2)c(C)c1 the results were ClpP mod inactive, GLP-1R inv ag inconclusive, HEK293 tox inactive and DRD3 agonist inactive.
Screening Cc1cccc(N2CCN(c3nc4ccccc4c(=O)n3-c3ccc(Cl)cc3)CC2)c1C returned ClpP mod 18µM, GLP-1R inv ag inactive, HEK293 tox inactive and DRD3 agonist inactive.
COc1ccc(NC(=O)C2(C)CCN2Cc2cccc(OC)c2OC)cc1OC (configuration not stated) was read as ClpP mod inactive, D3 antag inactive, GLP-1R inv ag inactive, HEK293 tox inactive, GLP-1R agonist inactive and DRD3 agonist inactive.
For CCCCN(C)C(=O)C1CCN(C/C(C)=C/c2ccccc2)CC1 the results were ClpP mod inactive, D3 antag -64.8, GLP-1R inv ag inconclusive, HEK293 tox inactive, GLP-1R agonist inactive and DRD3 agonist inactive.
`O=C(CCNC(=O)Cn1ccc2ccccc2c1=O)NCCN1CCc2ccccc2C1` gave ClpP mod inactive, D3 antag -52.0, GLP-1R inv ag inactive, HEK293 tox inactive, GLP-1R agonist inactive and DRD3 agonist inactive.
Screening CN1CCN(c2ccccc2NC(=O)c2ccc(N3CCCCC3)c([N+](=O)[O-])c2)CC1 returned ClpP mod inactive, D3 antag inactive, GLP-1R inv ag inconclusive, HEK293 tox inconclusive, GLP-1R agonist inactive and DRD3 agonist inactive.
`COc1ccc(Cn2c(=O)c3oc4ccccc4c3n(Cc3ccc(F)cc3)c2=O)cc1` gave ClpP mod inactive, GLP-1R inv ag inactive, HEK293 tox inactive and DRD3 agonist inactive.
For CSc1nnc(NC(=O)c2nc(S(=O)(=O)Cc3ccccc3F)ncc2Cl)s1 the results were D3 antag inactive, GLP-1R inv ag inconclusive, HEK293 tox inactive, GLP-1R agonist inactive and DRD3 agonist inactive.
`O=S(=O)(NCc1c(Cl)cccc1Oc1ccccc1)c1ccccc1` gave D3 antag inactive, GLP-1R inv ag 10µM, HEK293 tox inactive, GLP-1R agonist inactive and DRD3 agonist inactive.
For CCn1nc(NS(=O)(=O)c2ccccc2)c2cc3cc(C)ccc3nc21 the results were ClpP mod inactive, D3 antag inactive, GLP-1R inv ag inactive, HEK293 tox inactive, GLP-1R agonist inactive and DRD3 agonist inactive.
Screening NNC(=O)c1ccccc1CO returned ClpP mod inactive, D3 antag inactive, GLP-1R inv ag inactive, HEK293 tox inactive, GLP-1R agonist inactive and DRD3 agonist 34.
`COc1ccc(CCNS(=O)(=O)c2ccc(F)c(C(=O)Nc3ccc(Cl)cc3)c2)cc1OC` gave ClpP mod inactive, GLP-1R inv ag inconclusive, HEK293 tox inactive and DRD3 agonist inactive.
COc1ccc(C(=O)C(CCCCC(CN(C)C)C(=O)c2ccc(OC)cc2)CN(C)C)cc1 (configuration not stated) was read as ClpP mod inactive, D3 antag inconclusive, GLP-1R inv ag inactive, HEK293 tox inconclusive, GLP-1R agonist inactive and DRD3 agonist inactive.

Screens as filed in PubChem BioAssay.
